Data as given in the supplement of paper PMC10338343.
± gives the standard deviation. In all, about 8,200 sequences were measured (“pre-steady-state target cleavage rate”: median about 0.024, highest 2% from about 1.3 on). The list comes from a sample in which the highest values are over-represented; it also holds similar and randomly drawn sequences.

Test system: MIWI (PIWIL1) piRISC loaded with L1MC piRNA (30 nt)
Assay: pre-steady-state target cleavage rate (min^-1); MIWI and MILI are mouse PIWI proteins and EfPiwi is from a freshwater sponge; tags in brackets are library labels; higher = faster piRNA-guided slicing of the target
Conditions: guide: L1MC piRNA 5'p-UAACUAAAUACUAUGCAAGCUGUAGGUCCU
How it was run: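 With or without 500 nM GTSF1 partner protein, 1 nM active affinity-purified piRISC carrying one synthetic guide was mixed with 0.1 nM transcribed, DNA-blocked target RNA library in HEPES–potassium acetate buffer at 33 °C for 0–8 or 0–960 min. Uncleaved targets were sequenced and normalised to depth and to weakly complementary targets, three trials were pooled, and k3 was capped at 0.0001 min^-1. The pre-steady-state cleavage rate came from a burst-and-steady-state fit.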

[1] = auxiliary factor: 500 nM mouse GTSF1
[2] = auxiliary factor: none (no GTSF1)

Sequence | pre-steady-state target cleavage rate [1] | pre-steady-state target cleavage rate [2]
UCCUGGUACAGCUUGCCAUAGUAUUUAGUUA | 0.0951 ± 0.024 | 
AGGACCUCAGCUUGCAUAGUAUUUAGUUA | 1.34 ± 0.077 | 0.0984 ± 0.019
UCCUGCUACAGCUUGCAUAUAUUUAGUUA | 0.408 ± 0.045 | 0.00397 ± 0.0033
UCCACGAUCAGCUUGCAUAGUAUUUAGAAA | 0.444 ± 0.044 | 0.00814 ± 0.0028
UCGACCUACAGCCUUGCAUAGUAUUUAGUUA | 1.28 ± 0.046 | 0.0668 ± 0.014
UCGACCUACAGCUUGCAUUAGUAUUUAGUUA | 0.264 ± 0.082 | 
UCCUGGAACAGCUUGCAUACAAUUUAGUAA | 0.0102 ± 0.0056 | 
UCCACCUACAGCUUGCAUAGUAUUUAGGUUA | 0.409 ± 0.062 | 0.0153 ± 0.0045
UCGACCGUACAGCUUGCAUAGUAUUUAGUUA | 1.26 ± 0.046 | 0.0719 ± 0.013
AGGACCUCCAGCUUGCAUAGUAUUUAGUUA | 1.22 ± 0.048 | 0.0926 ± 0.018
UCCUGCAACAGGUUGCAUAGUAUUUAGUUA | 1.11 ± 0.085 | 0.0208 ± 0.0052
UCCACCUACAGCUUGCAAAGUAUUUAGUUA | 0.937 ± 0.044 | 0.0318 ± 0.0069
UCCUGCAACAGCAUGCAUAGUAUUUAGUUA | 1.36 ± 0.087 | 0.0331 ± 0.0088
UCCUGCAACAGCUUGCAUAGUAUUUAGUUA | 1.57 ± 0.12 | 0.0696 ± 0.017
UCCUACUACAGCUUGCAUAGUAUUUAGUUA | 0.886 ± 0.036 | 0.057 ± 0.0085
UCCUGGAUGAGCUUGCAUAGUAUUUAGUGA | 0.703 ± 0.047 | 0.0519 ± 0.0094
UCCACCUACAGGUUGCAUAGUAUUUAGUAA | 0.866 ± 0.1 | 0.0134 ± 0.0028
UCCUGGAUGUGCUUGCAUAGUAUUUAUGUUA | 0.202 ± 0.026 | 0.0215 ± 0.0052
UCGAGCUACAGCAUGCAUAGUAUUUAGUUA | 1.19 ± 0.054 | 0.0332 ± 0.0062
UGGAGGUACAGCUUGCAUAGUAUUUAGUAA | 0.794 ± 0.065 | 0.0463 ± 0.0071

Sequence | pre-steady-state target cleavage rate [1] | pre-steady-state target cleavage rate [2]
UGGACCUACAGCUUGCAUAUAUUUAGUUA | 0.429 ± 0.067 | 0.00298 ± 0.0022
UCGACCAACAGCUUGCAUAGUAUUUAGUAA | 1.2 ± 0.065 | 0.0413 ± 0.0084
UCCUGGAUCAGCUUGCAUAGUAUUUAGCUA | 0.0164 ± 0.0052 | 0.00651 ± 0.0022
UCCACGUACAGCUAGCAUAGUAUUUAGUUA | 0.815 ± 0.028 | 0.0177 ± 0.0033
UCGACCACAGCUUGCAUAGUAUUUAGUUA | 1.22 ± 0.051 | 0.0643 ± 0.011
UCCACCUAGAGCUAGCAUAGUAUUUAGUUA | 0.339 ± 0.042 | 0.0098 ± 0.0019
UCCUCCAACAGCUUGCUUAGUAUUUAGUUA | 1.28 ± 0.054 | 0.0363 ± 0.0081
UGGACCUACAGCUUGGAUAGUAUUUAGAAA | 0.342 ± 0.047 | 0.0107 ± 0.003
AAGGACCUACAGCUUGCAUAGUAUUUAGUUA | 1.29 ± 0.071 | 0.0755 ± 0.014
UCCUGGAACAGCUUGCAUAGUAUCUAGUUA | 0.508 ± 0.045 | 0.0563 ± 0.011
UCGACCUACAGCUUGCAAAGUAUUUACAAA | 0.33 ± 0.035 | 0.00465 ± 0.002
UCGACGUACAGCUUCCAUAGUAUUUAGUUA | 0.0527 ± 0.011 | 0.00418 ± 0.0013
UCGACCUUCAGCUUCCAUAGUAUUUAGUUA | 0.0473 ± 0.011 | 0.00293 ± 0.0014
UCCACCUCAGCUUGCAUAGUAUUUAGUUA | 0.878 ± 0.07 | 0.0436 ± 0.0088
UAGACCUACAGCUUGCAUAGUAUUUAGUUA | 1.31 ± 0.043 | 0.0672 ± 0.011
ACGGACCUACAGCUUGCAUAGUAUUUAGUUA | 1.24 ± 0.072 | 0.0796 ± 0.016
UCGACCUACAGGUUGCAUAGUAUUUACUUA | 0.296 ± 0.04 | 0.025 ± 0.0051
UCCUGGAUCAGCUUGCUUAGUUUUUAGUUA | 0.0882 ± 0.01 | 0.0125 ± 0.0034
UCGAGCUACAGCUUGCAUAGUAUUUAGUUA | 1.41 ± 0.062 | 0.0832 ± 0.014
UCCUGGAACAGCUGGCAUAGUAUUUAGUUA | 0.759 ± 0.038 | 0.0271 ± 0.0057

Sequence | pre-steady-state target cleavage rate [1] | pre-steady-state target cleavage rate [2]
AGGAGCUACAGCUUGCAUAGUAUUUAGUAA | 1.02 ± 0.092 | 0.0616 ± 0.012
UCCUGGAACAGCUUGCAUAGUAUAAACAAA | 0.18 ± 0.043 | 
UCCUCCUUCAGCUUGCAUAGUAUUUAGUAA | 0.717 ± 0.04 | 0.0202 ± 0.0041
UCCUGCUACUGCUUGCUUAGUAUUUAGUUA | 0.49 ± 0.039 | 0.0208 ± 0.003
UGGCCCUACAGCUUGCAUAGUAUUUAGUUA | 1.39 ± 0.11 | 0.0833 ± 0.015
ACGACCUACAGCUAGCAUAGUAUUUAGUUA | 1.3 ± 0.052 | 0.0406 ± 0.0091
AGGACCUACGAGCUUGCAUAGUAUUUAGUUA | 0.726 ± 0.086 | 0.0555 ± 0.014
UCCUGGAACAGCUUGCAUAAUAUUUAGUUA | 0.559 ± 0.045 | 0.0418 ± 0.0079
UCGACCUCACAGCUUGCAUAGUAUUUAGUUA | 1.38 ± 0.05 | 0.0855 ± 0.017
UCCACCUACAGCUUGUAUAGUAUUUAGUUA | 1.18 ± 0.048 | 0.0524 ± 0.0091
UGGACGUAGAGCUUGCAUAGUAUUUAGUUA | 1.29 ± 0.083 | 0.043 ± 0.0093
UCCACCUACAGCUUGCAUAGUAUUCUAGUUA | 0.633 ± 0.067 | 0.0214 ± 0.0052
UCCUCCUACAGCUUGCUAAGUAUUUAGUAA | 0.066 ± 0.012 | 
AGGACCAACAGCUUGCAUAGUAUAUAGUUA | 0.775 ± 0.054 | 0.0604 ± 0.013
UCGACGUACACCUUGCAUAGUAUUUAGUUA | 1.23 ± 0.026 | 0.0575 ± 0.0089
UCCACCUACAGCUUGCAUAGUAUUUAGUUUA | 0.907 ± 0.047 | 0.0632 ± 0.014
UCCUGGAUGUGCUUGCAUAGUGAUUUAGUUA | 0.00393 ± 0.0038 | 
UGGACCAACAGCAUGCAUAGUAUUUAGUUA | 1.24 ± 0.046 | 0.0449 ± 0.01
UGGACCAUCAGCUUGCAUAGUAUUUAGUUA | 1.44 ± 0.056 | 0.101 ± 0.019
UCCUGGUACAGCUUGCAUAGUUUUUAGAUA | 0.136 ± 0.043 | 0.00988 ± 0.0027
